# Assay results as given in PubChem BioAssay (NCI).
# The panel holds about 83,000 compounds, 20% with a hit somewhere; the sample as a whole holds those more often.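 Cells were grown in 96-well plates and exposed to the test compound at a single concentration for 48 hours; results are reported as percent growth, with values below 10 considered active.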 A number with no mark means an inactive call. Calls of active or inactive are those of the source.
# Test system: SF-539 CNS
# Test: NCI-60 one-dose screen, 48 h (100 = growth as untreated, 0 = no growth, -100 = all killed)
# Conditions: 10 µM unless noted
row,Structure (SMILES),growth
1,N#Cc1c(N)[nH]c(S)c1C#N,97.9%
2,NC(=Nc1ccccc1)SCCCCSC(N)=Nc1ccccc1,114%
3,CN(C)c1cccc2c(S(=O)(=O)N[C@H]3CC[C@H]4[C@@H]5CCc6cc(O)ccc6[C@H]5CC[C@]34C)cccc12,44.7%
4,CCCCCCCCCCCCCCCCCc1nccn1CCO,66.5%
5,COC(=O)CCC1=C(C)/C(=C/c2[nH]c(-c3ccc[nH]3)cc2OC)N=C1C,18.7%
6,NC(=O)N/N=C/c1ccc(Br)o1,101%
7,COc1ccc(OC)c2c1[nH]c(=O)c1c3ccccc3cn21,-98.5% (active)
8,O=C1C(=O)c2ccc(Br)cc2-c2cc(Br)ccc21,117%
9,O=c1c(O)cccn1CCCNCCCN(CCCn1cccc(O)c1=O)CCCn1cccc(O)c1=O,108%
10,CN(CCOc1ccc(CC2SC(=O)NC2=O)cc1)c1ccccn1 (centres undefined),104%
11,COc1cccc2c1C(=O)c1c(O)c3c(c(O)c1C2=O)C[C@@](O)(/C(C)=N/NC(=O)c1cccc([N+](=O)[O-])c1)C[C@@H]3OC1CC(N)C(O)C(C)O1 (some centres undefined),-25.7% (active)
12,Cc1nnc(Nc2ccc(NC(=O)Nc3ccc(Cl)cc3)cc2)c2ccccc12,16.2%
13,O=C(Nc1ccc(Cl)cc1)Nc1ccc(Nc2nncc3ccccc23)cc1,33%
14,OCc1nnn(-c2ccccc2)c1CO,116%
15,COc1ccc2c(c1)C(=O)c1c-2c(=O)n(CCCCCCC(=O)NO)c2ccccc12,7.21% (active)
16,O=[N+]([O-])c1ccc(N/N=C\c2ccccc2[N+](=O)[O-])nc1,109%
17,CN1COc2ccc3ccccc3c2C1,84.9%
18,O=C(Nc1cccc2ccccc12)c1cc2c(cc1Br)OCO2,78.6%
19,Cc1cc(NC(=O)Nc2cc(Cl)ccc2C)no1,94.1%

row,Structure (SMILES),growth
1,O=C1C[C@@H]2/C(=C(O)\C=C\c3ccccc3)C(=O)C=C[C@@H]2O1,-43.3% (active)
2,O=C1/C(=C/c2ccc([N+](=O)[O-])o2)Oc2ccc(Cl)cc21,-25.6% (active)
3,c1ccc(N2CCN(c3nncc4ccccc34)CC2)nc1,113%
4,O=C(Nc1ccc(Oc2ccc(NC(=O)Nc3ccc([N+](=O)[O-])cc3)cc2)cc1)Nc1ccc([N+](=O)[O-])cc1,24.9%
5,Cc1cc(C)n(C(=O)c2nn(-c3ccc(Cl)cc3)cc2O)n1,39.1%
6,NC(=O)c1ncn([C@@H]2O[C@H](CO)[C@@H](O)[C@H]2O)n1,108%
7,CCCCN(CCCC)CCCOC(=O)c1ccc(N)cc1,94.4%
8,COc1ccc2c(c1)C(=O)/C(=C/c1ccc([N+](=O)[O-])s1)O2,-46.2% (active)
9,CCCCCCCCCCCCCCCCCC1=NC(C)(C)CN1CCO,-80.6% (active)
10,COc1cc([C@@H]2c3cc4c(cc3C(O[C@@H]3O[C@@H]5CO[C@@H](c6cccs6)OC5[C@H](O)[C@H]3O)C3COC(=O)[C@@H]32)OCO4)cc(OC)c1O (some centres undefined),-35.5% (active)
11,CC12CCC3C(CCC4CC(=O)/C(=C\O)CC43C)C1CCC(=O)O2 (centres undefined),111%
12,O=C(Nc1ccc(Cl)cc1Cl)Nc1ccc(-c2cccnc2)cc1N1CCC(CO)CC1,30.9%
13,CCN(CC)CCCCNc1c2ccccc2[n+](C)c2c1[nH]c1ccccc12,-40.6% (active)
14,Cc1ccc(NC(=O)Nc2ccc(-c3cccnc3)cc2N2CCC(CO)CC2)cc1,1.34% (active)
15,COc1cc(C2CC(c3ccc(C)cc3)=NN2C(C)=O)ccc1Oc1ccnc2cc(Cl)ccc12 (centres undefined),23.1%
16,C[n+]1c2ccccc2c(NC2CCNCC2)c2[nH]c3ccccc3c21,16.7%
17,Clc1ccc([C@@H]2C[C@@H]3Cc4cc(Br)c5ccccc5c4N2O3)c(Cl)c1,91.4%
18,C=C(C)[C@@H]1C[C@H](O)Cc2cc(Cl)cc(Cl)c2N1,94.5%

# Test system: UACC-257 melanoma
# Test: as above
# Conditions: 10 µM unless noted
row,Structure (SMILES),growth
1,N#Cc1c(N)[nH]c(S)c1C#N,99.9%
2,NC(=Nc1ccccc1)SCCCCSC(N)=Nc1ccccc1,101%
3,CN(C)c1cccc2c(S(=O)(=O)N[C@H]3CC[C@H]4[C@@H]5CCc6cc(O)ccc6[C@H]5CC[C@]34C)cccc12,52.8%
4,CCCCCCCCCCCCCCCCCc1nccn1CCO,90.2%
5,COC(=O)CCC1=C(C)/C(=C/c2[nH]c(-c3ccc[nH]3)cc2OC)N=C1C,-16.4% (active)
6,NC(=O)N/N=C/c1ccc(Br)o1,105%
7,COc1ccc(OC)c2c1[nH]c(=O)c1c3ccccc3cn21,-75.5% (active)
8,O=C1C(=O)c2ccc(Br)cc2-c2cc(Br)ccc21,76.8%
9,O=c1c(O)cccn1CCCNCCCN(CCCn1cccc(O)c1=O)CCCn1cccc(O)c1=O,121%
10,CN(CCOc1ccc(CC2SC(=O)NC2=O)cc1)c1ccccn1 (centres undefined),98.4%
11,COc1cccc2c1C(=O)c1c(O)c3c(c(O)c1C2=O)C[C@@](O)(/C(C)=N/NC(=O)c1cccc([N+](=O)[O-])c1)C[C@@H]3OC1CC(N)C(O)C(C)O1 (some centres undefined),-37.4% (active)
12,Cc1nnc(Nc2ccc(NC(=O)Nc3ccc(Cl)cc3)cc2)c2ccccc12,73.8%
13,O=C(Nc1ccc(Cl)cc1)Nc1ccc(Nc2nncc3ccccc23)cc1,15.3%
14,OCc1nnn(-c2ccccc2)c1CO,124%
15,COc1ccc2c(c1)C(=O)c1c-2c(=O)n(CCCCCCC(=O)NO)c2ccccc12,-6.3% (active)
16,O=[N+]([O-])c1ccc(N/N=C\c2ccccc2[N+](=O)[O-])nc1,119%
17,CN1COc2ccc3ccccc3c2C1,107%
18,O=C(Nc1cccc2ccccc12)c1cc2c(cc1Br)OCO2,114%
19,Cc1cc(NC(=O)Nc2cc(Cl)ccc2C)no1,115%

row,Structure (SMILES),growth
1,O=C1C[C@@H]2/C(=C(O)\C=C\c3ccccc3)C(=O)C=C[C@@H]2O1,-43.4% (active)
2,O=C1/C(=C/c2ccc([N+](=O)[O-])o2)Oc2ccc(Cl)cc21,-2.07% (active)
3,c1ccc(N2CCN(c3nncc4ccccc34)CC2)nc1,99%
4,O=C(Nc1ccc(Oc2ccc(NC(=O)Nc3ccc([N+](=O)[O-])cc3)cc2)cc1)Nc1ccc([N+](=O)[O-])cc1,-20.9% (active)
5,Cc1cc(C)n(C(=O)c2nn(-c3ccc(Cl)cc3)cc2O)n1,82.5%
6,NC(=O)c1ncn([C@@H]2O[C@H](CO)[C@@H](O)[C@H]2O)n1,103%
7,CCCCN(CCCC)CCCOC(=O)c1ccc(N)cc1,88%
8,COc1ccc2c(c1)C(=O)/C(=C/c1ccc([N+](=O)[O-])s1)O2,-0.975% (active)
9,CCCCCCCCCCCCCCCCCC1=NC(C)(C)CN1CCO,-10.6% (active)
10,COc1cc([C@@H]2c3cc4c(cc3C(O[C@@H]3O[C@@H]5CO[C@@H](c6cccs6)OC5[C@H](O)[C@H]3O)C3COC(=O)[C@@H]32)OCO4)cc(OC)c1O (some centres undefined),-19.7% (active)
11,CC12CCC3C(CCC4CC(=O)/C(=C\O)CC43C)C1CCC(=O)O2 (centres undefined),115%
12,O=C(Nc1ccc(Cl)cc1Cl)Nc1ccc(-c2cccnc2)cc1N1CCC(CO)CC1,47.8%
13,CCN(CC)CCCCNc1c2ccccc2[n+](C)c2c1[nH]c1ccccc12,-42.6% (active)
14,Cc1ccc(NC(=O)Nc2ccc(-c3cccnc3)cc2N2CCC(CO)CC2)cc1,24.3%
15,COc1cc(C2CC(c3ccc(C)cc3)=NN2C(C)=O)ccc1Oc1ccnc2cc(Cl)ccc12 (centres undefined),102%
16,C[n+]1c2ccccc2c(NC2CCNCC2)c2[nH]c3ccccc3c21,57.2%
17,Clc1ccc([C@@H]2C[C@@H]3Cc4cc(Br)c5ccccc5c4N2O3)c(Cl)c1,66.1%
18,C=C(C)[C@@H]1C[C@H](O)Cc2cc(Cl)cc(Cl)c2N1,104%
